Bioassay records: PubChem, National Center for Advancing Translational Sciences (NCATS)
Rows were chosen to be rich in hits. Some 11% of all compounds tested hit in one or more screens of this group.
L3MBTL1 block: qHTS Assay for the Inhibitors of L3MBTL1 | Lethal(3)malignant brain tumor-like protein 1 (Homo sapiens), Q9Y468 | AlphaScreen L3MBTL1–H3K9me1 peptide binding | AID 485360, 2010 | 230,000 compounds, 0.66% hits | Potency, µM (doses to about 57.1 µM), usual class: inhibitors; note: nearly all actives have a fitted effect of over 60% in size
Target sequence (Q9Y468 whole entry, looked up): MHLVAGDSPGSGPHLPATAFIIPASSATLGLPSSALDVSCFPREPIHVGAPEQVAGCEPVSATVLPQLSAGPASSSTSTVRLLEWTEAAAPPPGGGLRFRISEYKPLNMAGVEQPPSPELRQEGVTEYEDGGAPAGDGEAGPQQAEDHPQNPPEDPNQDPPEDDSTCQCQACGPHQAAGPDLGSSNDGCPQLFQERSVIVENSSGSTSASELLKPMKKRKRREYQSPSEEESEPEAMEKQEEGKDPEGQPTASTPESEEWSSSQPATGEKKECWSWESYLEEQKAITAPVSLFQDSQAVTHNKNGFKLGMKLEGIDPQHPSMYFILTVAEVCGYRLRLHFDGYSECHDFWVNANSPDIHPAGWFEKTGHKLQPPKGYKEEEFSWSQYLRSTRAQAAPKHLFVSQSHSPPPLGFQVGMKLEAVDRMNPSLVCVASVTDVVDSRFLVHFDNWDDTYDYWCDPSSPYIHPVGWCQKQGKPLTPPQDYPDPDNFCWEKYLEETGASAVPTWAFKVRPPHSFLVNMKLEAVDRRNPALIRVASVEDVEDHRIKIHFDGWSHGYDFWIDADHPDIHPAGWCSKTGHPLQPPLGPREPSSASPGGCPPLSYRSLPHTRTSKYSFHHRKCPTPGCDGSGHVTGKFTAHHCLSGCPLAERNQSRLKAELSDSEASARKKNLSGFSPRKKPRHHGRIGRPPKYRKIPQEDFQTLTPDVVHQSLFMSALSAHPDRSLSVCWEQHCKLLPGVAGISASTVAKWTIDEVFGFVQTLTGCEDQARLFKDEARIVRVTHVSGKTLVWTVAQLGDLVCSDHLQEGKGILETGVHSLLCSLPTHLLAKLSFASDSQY
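AlphaScreen assay: L3MBTL1 (50 nM final) was preincubated 30 min at room temperature with biotinylated H3(1-15)K9me1 peptide (75 nM final), then 30 min with library compounds; streptavidin donor and nickel chelate acceptor beads (10 ug/mL final) added, 30 min dark.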
JMJD2A Tudor inh: qHTS Assay for Inhibitors of JMJD2A-Tudor Domain; AlphaScreen JMJD2A-Tudor / H3K4me3 peptide binding; Potency, µM (series often up to 114 µM), actives largely listed as inhibitors; 390,000 compounds, 4.4% hits; AID 504339, 2011; Lysine-specific demethylase 4A (Homo sapiens), O75164; note: nearly all actives have a fitted effect of over 50% in size
HP1b binding inh: HTS for Inhibitors of HP1-beta Chromodomain Interactions with Methylated Histone Tails; AID 540317, 2011; Potency, µM (series often up to 114 µM), hits mostly inhibitors; 390,000 compounds, 0.56% hits; AlphaScreen HP1-beta / biotin-H3K9me3 peptide binding; note: nearly all actives have a fitted effect of over 70% in size
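AlphaScreen: HP1-beta (50 nM) preformed 30 min with biotin-H3(1-18)K9me3 peptide (50 nM) in PBS pH 7.4, 0.01% Tween-20. Compound added for 30 min at RT, then streptavidin donor/nickel chelate acceptor beads (10 ug/mL) for 30 min.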
G9a inh: qHTS Assay for Inhibitors of Histone Lysine Methyltransferase G9a | G9a H3K9 monomethylation, AlphaScreen, 2 h | AID 504332, 2011 | Potency, µM (highest dose often 102 µM), usual class: inhibitors | Histone-lysine N-methyltransferase EHMT2 (Homo sapiens), Q96KQ7 | 350,000 compounds, 8.8% hits; note: nearly all actives have a fitted effect of over 75% in size
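Chemiluminescent proximity detection of H3K9 monomethylation, read after 10 min bead incubation in the dark. Reaction: 20 nM G9a, 500 nM biotin-H3K9 peptide, 20 uM SAM cofactor, 2 h, room temperature, following 15 min enzyme-compound preincubation.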
BAZ2B block: qHTS Assay for Inhibitors of BAZ2B; AlphaScreen BAZ2B-H3K14Ac peptide displacement; Potency, µM (titrated, usually from 114 µM), hits mostly inhibitors; 360,000 compounds, 4.4% hits; note: nearly all actives have a fitted effect of over 60% in size
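In this displacement format the biotinylated H3(5-23) peptide acetylated at Lys14 serves as ligand at 50 nM, with BAZ2B at 50 nM in PBS pH 7.4 containing 0.01% Tween-20. Donor and acceptor beads are 10 ug/mL final.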
PI5P4K alpha inh: qHTS for Inhibitors of phosphatidylinositol 5-phosphate 4-kinase (PI5P4K); Phosphatidylinositol 5-phosphate 4-kinase type-2 alpha (Homo sapiens), P48426; PI5P4Kalpha enzyme, ADP-Glo luminescence, 60 min; hits give low values; max response, %; 330,000 compounds, 1.2% hits; AID 652105, 2013; active = max response of -50% or lower; inconclusive = between -30% and -50%; inactive = -30% or higher; note: value at the top dose of about 77 µM
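Quantitative HTS of the MLSMR library against PI5P4Kalpha with substrate. ATP added last at 5 microM final; room temperature, 60 minutes. Remaining ATP depleted, ADP converted and read as luminescence.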
Each line names hits and unclear results; the compound was inactive in the other large screens. Unless noted, calls come from the whole dose curve; as a rule, active = well fitted inhibition curve with a large enough effect; inconclusive = small, poorly fitted or top-dose-only effect; inactive = no such curve, though single readings can be large or run the other way.

CC1=NN(C(N)=S)C(=O)C1N=Nc1ccccc1C(=O)O (configuration not stated)	none
COc1ccccc1Cc1c(-c2ccc(C)cc2)nc2c(C)cc(Br)cn12	none (no result: L3MBTL1 block, JMJD2A Tudor inh, HP1b binding inh, G9a inh, BAZ2B block)
O=C(Cn1c(=O)n(Cc2ccc(C(=O)NCc3ccccc3Cl)cc2)c(=O)c2ccccc21)Nc1ccc(F)c(Cl)c1	none (no result: L3MBTL1 block, PI5P4K alpha inh)
Nc1c(-c2ccccc2)c(CN2CCOCC2)nn1-c1cccc([N+](=O)[O-])c1	none
Cc1ccc(-c2cc(NC(=O)CCl)n(-c3ccccc3)n2)cc1	JMJD2A Tudor inh 79.4µM
COc1ccc(-c2nc(CSCC(=O)N3CCC(C(N)=O)CC3)c(C)o2)cc1OC	G9a inh 44.7µM
CCCSc1nc2c(c(=O)[nH]1)C(c1ccc(O)c(OCC)c1)CC(=O)N2 (configuration not stated)	none (no result: L3MBTL1 block, PI5P4K alpha inh)
COc1ccc(NC(=O)c2oc3ccccc3c2NC(=O)Cc2coc3c(C)c(C)ccc23)cc1	none (no result: L3MBTL1 block, PI5P4K alpha inh)
Cc1cc(C)cc(C(=O)NC(CC(N)=O)c2ccc(N3CCC(Br)CC3)c([N+](=O)[O-])c2)c1 (configuration not stated)	G9a inh inconclusive
CCC(=O)Nc1ccc(N2CCN(Cc3ccccc3)CC2)cc1	G9a inh 50.1µM
O=[N+]([O-])c1cccnc1Sc1ccc(Cl)cc1	JMJD2A Tudor inh 56µM, HP1b binding inh inconclusive, G9a inh 45µM, BAZ2B block 32µM (no result: L3MBTL1 block)
Cc1ccc(OCCNCC(O)COc2ccccc2)cc1 (configuration not stated)	JMJD2A Tudor inh 56µM, G9a inh inconclusive, BAZ2B block 50µM (no result: L3MBTL1 block)
CC(=O)Nc1ccc(CN2CCN(c3cccc(C(F)(F)F)c3)CC2)cc1	JMJD2A Tudor inh 2.51µM, G9a inh inconclusive, BAZ2B block 50.1µM (no result: L3MBTL1 block, PI5P4K alpha inh)
CSc1cccc(CNC(=O)CC2C(=O)NCCN2CC(C)(C)C)c1 (configuration not stated)	G9a inh 40µM
N#CC1=C(N)OC2=C(C(=O)CC(c3ccco3)C2)C1c1ccc(OCc2c(F)cccc2Cl)cc1 (configuration not stated)	JMJD2A Tudor inh inconclusive, BAZ2B block 71µM
CCOc1ccc(CC(=O)NC2CC(=O)N(c3cccc(F)c3)C2)cc1 (configuration not stated)	none (no result: L3MBTL1 block, PI5P4K alpha inh)
CC(=O)n1nc(-c2ccccc2)nc1NCc1ccc(F)cc1	none (no result: L3MBTL1 block)
COc1ccc(-c2nn(-c3ccccc3)cc2C=O)cc1[N+](=O)[O-]	none
CN(C)C(=O)c1nc2ccccc2s1	none
CSC(=S)NN=C(C)c1cccc(C)n1	JMJD2A Tudor inh 5µM (no result: L3MBTL1 block, G9a inh, BAZ2B block)
COc1ccc(Br)cc1CNC(=O)c1cnc2sc(N3CCC(C)CC3)nn2c1=O	none (no result: L3MBTL1 block, PI5P4K alpha inh)
CC1C(=O)C(C)(C)C(=O)OC1c1ccc([N+](=O)[O-])cc1 (configuration not stated)	G9a inh 50µM (no result: L3MBTL1 block)
Nc1c(-c2ccccc2)c(CSc2nc3ccccc3[nH]2)nn1-c1ccc(C(=O)O)cc1	JMJD2A Tudor inh 22.4µM, HP1b binding inh inconclusive, G9a inh inconclusive
COc1ccc(CN(Cc2ccccc2)S(=O)(=O)c2ccccc2)cc1COc1ccc(NC(C)=O)cc1	none (no result: L3MBTL1 block, HP1b binding inh, G9a inh, BAZ2B block, PI5P4K alpha inh)
Cc1c(-c2cc(C(=O)O)c3ccccc3n2)cnn1C	G9a inh 45µM
CC(=O)Oc1ccc2c(C)cc(=O)oc2c1	none (no result: L3MBTL1 block)
CCN(CC)C(=O)Cn1cc(C(=O)C(=O)N2CC=C(c3ccccc3)CC2)c2ccccc21	G9a inh 50µM (no result: L3MBTL1 block)
CN(C)c1cccc(NC(=O)CCc2ccccc2)c1	HP1b binding inh inconclusive, G9a inh 3.2µM, BAZ2B block inconclusive
Cc1cc(C)c(-n2[nH]nnc2=S)c(C)c1	JMJD2A Tudor inh 32µM, G9a inh 14µM, BAZ2B block inconclusive
COC(=O)c1sc(-c2ccc(C(C)(C)C)cc2)cc1NC(=O)CCC(=O)O	G9a inh 71µM (no result: L3MBTL1 block)
COCCCNC(=O)C1CCN(c2nnc(-n3cccc3CNc3ccc(C)cc3)s2)CC1	BAZ2B block inconclusive (no result: L3MBTL1 block, PI5P4K alpha inh)
CCc1ccc(NC(=O)c2ccc(CN3CC(=O)N4CCCCC4C3=O)cc2)cc1 (configuration not stated)	none (no result: L3MBTL1 block, PI5P4K alpha inh)
NC(=O)CC(NC(=O)Cc1ccc(Br)cc1)c1ccc(N2CCC(N3CCCCC3)CC2)c([N+](=O)[O-])c1 (configuration not stated)	G9a inh 56µM
COc1cc(/C=C/C(=O)O)cc(S(=O)(=O)N(C)CCO)c1OC	none
CC(=O)N1CCCc2ccc(NC(=O)c3ccc(OC(C)C)cc3)cc21	none (no result: L3MBTL1 block, PI5P4K alpha inh)
COc1ccc(C2C(C#N)=C(N)Oc3n[nH]c(C)c32)cc1CSc1ccccn1 (configuration not stated)	none
